# Source: PubChem
# Only some compounds are listed: those with a hit (about 13% of all), similar ones and a draw of the others.
# HCV inhibitor – HCV inhibition; Huh7.5.1 HCVcc-Cre infection, luciferase reporter, 44 h; Potency, µM (titrated, usually from 41.8 µM), most hits filed as inhibitors; hit rate 3.4% among 340,000; active = well fitted inhibition curve with a large enough effect; inconclusive = small, poorly fitted or top-dose-only effect, or another doubt; inactive = no such curve, though single readings can be large or run the other way
#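 Infectious HCVcc-Cre (~0.5 moi) was added to cells just after compound, with cells seeded 4 h earlier at 1,000 per well. Luciferase activity after 44 h culture reported infection; substrate was incubated 15 min at room temperature before reading.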
# Cycloheximide cs – counter-screen for Shiga toxin inhibitors: cycloheximide protein synthesis inhibition. cell reporter, cycloheximide protein synthesis inhibition counterscreen. max response, %. hit rate 12% among 300,000. AID 2314; in the data active = max response mostly above about 13%, no sharp cut-off; inactive = mostly below about 14%; note: read at 38.3 µM for the half of the compounds with a filed dose
# MARV entry inh – blocks Marburg virus binding to or entry into cells; hit rate 1.8% among 300,000; Potency, µM (highest dose often 37.8 µM), actives largely listed as inhibitors; Marburg virus pseudotyped entry inhibition, cell reporter; AID 540276; calls by dose curve; tested in HEK293 cells
# Shiga inhibitor – Shiga toxin inhibition; Vero cells, Shiga toxin protein synthesis inhibition reporter; inhibition, % at 38.7 µM; hit rate 9.2% among 290,000; AID 2315; in the data active = inhibition mostly above about 28%, no sharp cut-off; inactive = mostly below about 43%
# FMDV antiviral – blocks foot and mouth disease virus | FMDV antiviral cell-based qHTS | Potency, µM (titrated, usually from 57.9 µM), usual class: inhibitors | hit rate 1.2% among 410,000 | AID 1159524; calls by dose curve; tested in HEK293T cells; note: read-out not given here; nearly all actives have a fitted effect of over 45% in size
# Lassa entry inh – Lassa virus entry inhibition; Potency, µM (top dose mostly 37.9 µM), hits mostly inhibitors; AID 540256; Lassa virus pseudotype entry inhibition, cell reporter; hit rate 1.2% among 300,000; calls by dose curve; tested in HEK293 cells; note: nearly all actives have a fitted effect of over 50% in size
# Hits are given with their value; - = inactive; ? = inconclusive; . = no result given; + = active, no number.
SMILES,HCV inhibitor,Cycloheximide cs,MARV entry inh,Shiga inhibitor,FMDV antiviral,Lassa entry inh
Cc1ccc(NC(=S)NCCC(c2ccccc2)c2ccccc2)c(C)c1,11.2µM,-,?,-,-,?
CC(=O)c1ccc(N2CCN(S(=O)(=O)c3ccc4c(c3)CC(C)N4C(=O)C3CC3)CC2)cc1 (centres undefined),3.5µM,-,.,-,?,.
CCOC(=O)CSc1nc2c([nH]c3ccccc32)c(=O)n1-c1ccc(OCC)cc1,.,.,.,.,-,-
CS(=O)(=O)N1N=C(c2ccc(Cl)cc2)CC1c1cccs1 (centres undefined),-,35,-,-,-,-
CC1CN(C(=O)c2ccccc2OCc2ccc(Cl)cc2Cl)CC(C)O1 (centres undefined),14.1µM,.,.,.,-,.
O=C1c2ccccc2C(=O)c2c1ccc(O)c2O,-,.,.,.,-,.
COc1ccc(-c2sc3ccc(N4CCOCC4)cc3c2C#CCCO)cc1,4µM,.,.,.,?,.
Cc1nc2cc(-c3cccc(F)c3)nn2c(C)c1CCC(=O)NCCc1ccccc1,.,.,-,.,-,-
Cc1cccc(C(=O)Oc2ccc(/C=N/NC(=O)c3ccccc3O)cc2)c1,-,38,?,+,?,-
CCc1nc(SCCO)c2oc3ccccc3c2n1,10µM,-,-,-,-,-
CCOc1c(C)cc(-c2ncccc2O)cc1C,?,-,?,-,-,-
O=C(Cc1ccccc1)Nc1ccccc1C(=O)N1CCCCC1,-,-,.,-,-,.
O=C(Nc1cccc(Cl)c1)Nc1ccccc1OCc1cc(=O)n2ccccc2n1,.,.,.,.,-,-
O=C(COc1ncnc2sccc12)N1CCN(S(=O)(=O)c2ccc(Cl)cc2)CC1,-,-,-,-,-,-
COc1ccc(F)c(C2C(C#N)=C(N)Oc3n[nH]c(C(C)(C)C)c32)c1 (centres undefined),-,-,-,-,?,-
O=C(Nc1nnc(C2CC2)s1)c1cccs1,-,51.0,.,99.5,-,.
S=C(c1ccc(-c2ccccc2Cl)o1)N1CCOCC1,?,24,-,93,.,-
CCC(Sc1nc2ccsc2c(=O)n1-c1ccc(Cl)c(C)c1)C(=O)NCc1ccco1 (centres undefined),?,25,?,44,-,-
O=C(CNc1ccccc1F)Nc1cccc2ccccc12,-,-,-,-,-,-
COC(=O)c1cccc(NC(=O)c2ccc(S(=O)(=O)N(C)c3ccccc3OC)cc2)c1,.,.,.,.,35.5µM,.
Cc1ccc(S(=O)(=O)NN2C(=O)c3ccccc3NC2c2ccccc2O)cc1 (centres undefined),-,-,-,-,-,-
CC(OC(=O)[C@@H](NS(=O)(=O)c1ccccc1)C(C)C)C(=O)c1c(N)n(C)c(=O)n(C)c1=O (some centres undefined),.,.,.,.,-,.
CCCCOc1ccc(C(=O)O)cc1,-,-,-,-,-,-
CCOC(=O)c1ccc(N2Cc3ccccc3C2=N)cc1,-,34,-,126,-,-
O=C(Oc1ccccc1OC(=O)N1CCOCC1)N1CCOCC1,-,-,-,-,-,-
SMILES,HCV inhibitor,Cycloheximide cs,MARV entry inh,Shiga inhibitor,FMDV antiviral,Lassa entry inh
COc1ccc(C(=O)Cn2c(C(=O)/C=C/c3ccccc3)nc3ccccc32)cc1,?,-,?,-,8.91µM,?
CC(=O)NCCCOc1ccc([N+](=O)[O-])cc1Cl,-,16,.,-,-,.
Nc1nc(NC(=O)c2cccs2)nn1-c1ccccc1,-,30,-,-,-,-
COc1ccc(CNc2ccc3c(c2)nc(C)n3C)cc1OC,-,44,.,58,-,.
O=C(c1ccc(-n2cccc2)cc1)N1CCCCC1,-,25.6,-,-,-,-
COc1ccc(/C(N)=N/OC(=O)Cc2ccc(OC)c(OC)c2)cc1,?,-,?,-,.,-
CCOc1ccc(NC(=O)Nc2ccc(Cc3ccncc3)cc2)cc1,?,-,?,-,-,-
CN(C)c1ccc(/C=N\NC(=O)CC#N)cc1,-,-,-,34.8,-,-
COc1ccc(C(=O)NC2=Nc3ccccc3N=C(C)C2c2ccccc2)cc1 (centres undefined),?,44,-,190,-,?
CCOC(=O)C1CCN(/C=C2/C(=O)NC(=S)N(c3ccccc3F)C2=O)CC1,-,-,.,-,-,.
O=C(O)c1ccc(NC(=O)c2cn(-c3ccccc3)nc2-c2ccc(Br)cc2)cc1,-,-,-,-,-,-
COC(=O)c1sc(-c2ccc(C(C)(C)C)cc2)cc1NC(=O)COCC(=O)O,-,20,?,44,-,-
C=CCOC(=O)c1ccc(N2CCN(c3ccccc3)CC2)nc1,-,20,?,-,-,-
COc1cc(OC)c(C(=O)O/N=C(\N)c2ccccc2)cc1OC,?,29.1,.,48.3,-,.
Cc1cccc(-c2nc(CNC(=O)c3ccco3)cs2)c1,?,42,-,106,-,-
O=C(NCc1ccccc1Cl)c1cccc(NC2=NC3CS(=O)(=O)CC3S2)c1 (centres undefined),-,-,.,-,-,.
COc1ccc(C(=O)N2CCC[C@@]3(CCN(Cc4cc(C(F)(F)F)cc(C(F)(F)F)c4)C3)C2)cc1,.,.,.,.,-,.
CCOc1ccc(C(c2c(O)cc(C)n(Cc3ccco3)c2=O)N2CCN(c3ccccc3)CC2)cc1 (centres undefined),.,.,.,.,?,-
Cc1cc2nc(Sc3c([N+](=O)[O-])nc(C)n3Cc3ccccc3)[nH]c2cc1C,-,-,?,-,31.6µM,-
O=C(Nc1ccc(-c2nc3cc(NC(=O)c4ccccc4F)ccc3o2)cc1)c1ccccc1F,.,.,.,.,-,-
COCON1C(=O)CN(C(C)=O)C1c1ccc(Cl)cc1Cl (centres undefined),-,-,-,-,-,?
CCOC(=O)C(=O)c1c(-c2ccccc2)nc2ccccn12,?,-,-,-,-,?
Cc1cc(C)c(C(CC(=O)c2cccs2)C(C#N)C#N)c(C)c1 (centres undefined),-,61,?,84,?,-
CC(=O)Nc1ccc(N/C=C/C(=O)c2ccc(C)cc2)cc1,-,26.6,.,54.7,-,.
Cc1ccc(C(=O)NCC(=O)OCC(=O)NCCNC(=O)COC(=O)CNC(=O)c2ccc(C)cc2)cc1,-,.,-,.,-,-
SMILES,HCV inhibitor,Cycloheximide cs,MARV entry inh,Shiga inhibitor,FMDV antiviral,Lassa entry inh
COc1ccc2c(c1)CC(C(=O)Nc1ccc(Cl)cc1)/C(=N/O)O2 (centres undefined),?,-,.,-,-,.
COCCNC(=O)C(c1cccnc1)N(Cc1ccc(C)cc1)C(=O)Cn1nnc2ccccc21 (centres undefined),-,-,-,-,-,-
C#CC(C)(C)NC(=O)c1ccccc1OC,-,-,-,-,-,?
Cc1cc(C)n(-c2nc3ccccc3c(=O)n2OCc2ccc(Cl)cc2)n1,-,-,-,-,-,-
COc1ccccc1OCC(=O)N(Cc1nc(-c2ccccc2)no1)C(C)C,3.2µM,-,?,-,-,7.9µM
CC(=O)c1cc(-c2ccc(F)cc2)n(CCC(=O)Nc2cc(C)[nH]n2)c1C,?,-,-,-,-,-
COc1cccc(C(=O)Nc2cc(C)ccc2NC(=O)COc2ccccc2)c1,?,-,-,-,-,-
Clc1ccc(OCc2cc(-c3ccccc3)no2)c(Cl)c1,-,40.3,7.08µM,69.2,-,11.2µM
Cc1nn(C)c(C)c1S(=O)(=O)N1CCCC(C(=O)NC2CCCCC2)C1 (centres undefined),-,-,-,-,-,-
COc1ccc(-c2[nH]c(-c3ccc(C)cc3)nc2SCC(=O)Nc2nccs2)cc1,?,-,?,-,-,-
